HEK293 tox = HEK 293 cell cytotoxicity | HEK 293 viability, ATP luminescence (CellTiter-Glo), 48-72 h | Potency, µM (titrated, usually from 115 µM), for inactives: at the highest dose activity change, negative = cytotoxicity, hits mostly inhibitors | 94,000 tested, 6.6% active | AID 1345083; further: nearly all actives have a fitted effect of over 60% in size
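Cytotoxicity was scored by loss of ATP-coupled luminescence (CellTiter-Glo) in HEK 293 cells. Compound treatment ran 48 or 72 hr at 37 degree Celsius, 5% CO2, 95% humidity.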
Luciferase inh = blocks purified firefly luciferase enzyme activity | P08659 | purified P. pyralis luciferase, luminescence, biochemical | Potency, µM (highest dose often 115 µM), actives largely listed as inhibitors | 76,000 tested, 2.5% active; further: nearly all actives have a fitted effect of over 65% in size
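Biochemical qHTS: compound (6-point titration) added to 10uM D-luciferin plus 10uM ATP in Tris acetate pH 7.5 buffer with Mg, Tween-20 and BSA, then purified enzyme at 10nM; light output imaged.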
NPR1 antag = antagonists of human natriuretic peptide receptor Npr1; 76,000 tested, 1.6% active; HEK293 hNpr1 GloSensor cGMP, ANP-stimulated luminescence; P16066; Potency, µM (series often up to 46.3 µM), without a hit: at the top dose activity change, negative = inhibition, usual class: inhibitors; calls by dose curve; further: nearly all actives have a fitted effect of over 60% in size
Target sequence (P16066 whole entry, looked up): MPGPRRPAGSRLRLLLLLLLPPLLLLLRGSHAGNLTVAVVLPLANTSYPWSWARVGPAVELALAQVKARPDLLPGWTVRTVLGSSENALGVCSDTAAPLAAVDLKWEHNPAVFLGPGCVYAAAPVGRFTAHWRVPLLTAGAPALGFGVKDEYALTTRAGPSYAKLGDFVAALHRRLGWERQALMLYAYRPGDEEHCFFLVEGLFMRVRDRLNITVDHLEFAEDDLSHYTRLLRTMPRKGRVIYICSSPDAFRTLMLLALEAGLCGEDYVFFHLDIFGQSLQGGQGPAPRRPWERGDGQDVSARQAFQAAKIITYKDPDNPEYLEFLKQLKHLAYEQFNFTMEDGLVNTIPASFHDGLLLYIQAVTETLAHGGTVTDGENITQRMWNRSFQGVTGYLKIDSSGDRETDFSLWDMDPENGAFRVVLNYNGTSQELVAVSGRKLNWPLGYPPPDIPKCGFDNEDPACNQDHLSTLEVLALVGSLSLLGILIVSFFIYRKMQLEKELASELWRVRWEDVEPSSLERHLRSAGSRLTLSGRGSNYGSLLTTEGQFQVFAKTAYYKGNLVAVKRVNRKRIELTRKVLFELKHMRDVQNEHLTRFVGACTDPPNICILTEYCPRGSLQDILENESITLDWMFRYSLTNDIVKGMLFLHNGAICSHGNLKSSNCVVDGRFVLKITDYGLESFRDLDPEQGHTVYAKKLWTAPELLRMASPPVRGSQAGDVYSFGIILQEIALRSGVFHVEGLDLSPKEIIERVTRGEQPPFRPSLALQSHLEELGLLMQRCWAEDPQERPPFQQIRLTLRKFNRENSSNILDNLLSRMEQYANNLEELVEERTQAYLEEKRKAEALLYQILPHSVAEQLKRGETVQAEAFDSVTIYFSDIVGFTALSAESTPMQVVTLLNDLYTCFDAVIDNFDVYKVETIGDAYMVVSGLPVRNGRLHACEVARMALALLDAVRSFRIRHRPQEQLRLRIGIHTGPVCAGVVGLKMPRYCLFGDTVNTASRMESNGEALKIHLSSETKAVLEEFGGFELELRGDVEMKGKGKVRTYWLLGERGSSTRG
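Compound pre-incubated 30 min at room temperature on GloSensor-loaded HEK293 cells stably carrying hNpr1 and the pGS-40F cGMP biosensor. Stimulation uses hNppA at 0.1 nM final; luminescence is taken at baseline and 20 min post-agonist.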
GPT2 inh = inhibitors of human GPT2 alanine aminotransferase; Q8TD30; Recombinant GPT2, coupled pyruvate oxidase/HRP Amplex Red fluorescence; Potency, µM (titrated, usually from 57.7 µM), without a hit: at the highest dose activity change, negative = inhibition, actives largely listed as inhibitors; 100,000 tested, 0.25% active; AID 1671188; further: nearly all actives have a fitted effect of over 60% in size
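Inhibition is scored from Amplex Red fluorescence generated when pyruvate oxidase and HRP act on pyruvate released by GPT2. Reactions contain 10ng/uL enzyme, 250uM a-KG and 2mM L-alanine and run 30 min at room temperature.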
NIH3T3 tox = NIH 3T3 cell cytotoxicity; Potency, µM (series often up to 96.7 µM), inactives show at the highest dose activity change, negative = cytotoxicity, hits mostly inhibitors; 94,000 tested, 4.3% active; NIH 3T3 viability, CellTiter-Glo ATP luminescence, 48-72 h; further: nearly all actives have a fitted effect of over 55% in size
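ATP-dependent luminescence (CellTiter-Glo) served as the viability signal for NIH 3T3 cells treated with compound for 48 or 72 hr at 37 °C.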
Active calls of the source: *; [ ] = another dose, or the depositor's remark. Most compounds without a hit are left out; they make up all but 10% or so of the library. Unless noted, the call rests on the fitted dose curve; in most records, active means well fitted curve in the direction sought with a large enough effect; inconclusive means small, poorly fitted or top-dose-only effect, or another doubt; inactive means no such curve, though single readings can be large; an effect the other way counts as inactive or inconclusive. On the % scale 0 is the no-effect control and ±100 the full control effect; potency means the concentration at half of the fitted maximal effect.

Screening Cc1cc(C)n(CC(=O)N2CC(F)(F)C[C@H]2c2nc(C3CC3)no2)n1 returned HEK293 tox -8.2%, Luciferase inh inactive, NPR1 antag 0.8%, GPT2 inh inactive and NIH3T3 tox -5.3%.
O=C(c1ccco1)N1CC(Oc2ccccc2-c2nc(-c3ccccc3)no2)C1 was read as HEK293 tox 25.1µM*, Luciferase inh inconclusive, NPR1 antag -21.5%, GPT2 inh inactive and NIH3T3 tox 31.6µM*.
For COc1cccc(C(=O)N2CCCC(C(=O)N3CCC(c4nc5ncccc5[nH]4)CC3)C2)c1 (stereo not drawn) the results were HEK293 tox 3.1%, GPT2 inh 3.2% and NIH3T3 tox -0.3%.
Screening CN1c2cc(C(=O)N3CCN(c4cccc(Cl)c4)CC3)ccc2C(=O)N2CCCC21 (stereo not drawn) returned HEK293 tox 79.4µM*, Luciferase inh inactive, NPR1 antag -4.6%, GPT2 inh 0.5% and NIH3T3 tox -15.3%.
Screening Cc1cc(=O)n(CC(=O)NCc2ccc(F)cc2)c(N2CCc3ccccc3C2)n1 returned HEK293 tox 44.7µM*, Luciferase inh inactive, NPR1 antag -25.0%, GPT2 inh inactive and NIH3T3 tox inconclusive.
O=[S+]([O-])(CCC(F)(F)F)NC1CCN(Cc2cccc(-c3cccs3)c2)CC1 was read as HEK293 tox inconclusive, GPT2 inh inactive and NIH3T3 tox 22.4µM*.
`O=c1cc(-c2ccncc2)oc2c(-c3ccccc3F)nccc12` gave HEK293 tox inconclusive, Luciferase inh inactive, NPR1 antag 12.4%[70.6 µM], GPT2 inh 2.7%[88.5 µM] and NIH3T3 tox inconclusive.
O=C1c2cc(N3CCOCC3)nc(-c3cccc(F)c3)c2CN1CC1CC1 was read as HEK293 tox 112µM*, Luciferase inh inactive, NPR1 antag -22.8%[70.6 µM], GPT2 inh -14.2%[88.5 µM] and NIH3T3 tox inconclusive.
CSCCC(=O)N1CCCC(CCc2ccccc2F)C1 (stereo not drawn) was read as HEK293 tox inconclusive, Luciferase inh inactive, NPR1 antag -3.9%, GPT2 inh inactive and NIH3T3 tox 39.8µM*.
COC(=O)[C@@H]1Cc2c([nH]c3ccccc23)[C@H]2C[C@@H](NCCN(C)C)C[C@@H](c3cccc(Cl)c3)N21 was read as HEK293 tox 6.31µM*, Luciferase inh inconclusive, NPR1 antag -13.7%, GPT2 inh -2.0% and NIH3T3 tox 4.47µM*.
O=C(c1ccco1)N1CCC2(CC1)CC(N(C(=O)c1ccccc1)C1CC1)CCO2 (stereo not drawn) was read as HEK293 tox inconclusive, Luciferase inh inactive, NPR1 antag -8.0%, GPT2 inh inconclusive and NIH3T3 tox -20.9%.
COc1ccc(-c2nc(N3CCOCC3)cc3c2CN(Cc2ccccc2)C3=O)cc1 was read as HEK293 tox inconclusive, Luciferase inh inconclusive, NPR1 antag -21.6%[70.6 µM], GPT2 inh -7.9%[88.5 µM] and NIH3T3 tox inconclusive.
`Cn1cnc(S(=O)(=O)N[C@H]2CCN(C(=O)c3ccco3)[C@H](C(=O)N[C@H](Cc3ccccc3)C(N)=O)C2)c1` gave HEK293 tox inactive, Luciferase inh inactive, NPR1 antag 5.4%, GPT2 inh 1.4% and NIH3T3 tox 3.9%.
For CC(C)(C)NC(=O)Cn1ccn2nc(-c3ccccc3)c(CO)c2c1=O the results were HEK293 tox -0.3%, Luciferase inh inactive, NPR1 antag 4.7%, GPT2 inh inactive and NIH3T3 tox inactive.
Screening CN(C)C[C@@H]1CN(C2CCOCC2)C[C@H]1NC(=O)c1cc2ccccc2[nH]1 returned HEK293 tox 31.6µM*, Luciferase inh inactive, NPR1 antag -18.6%, GPT2 inh -17.0% and NIH3T3 tox inconclusive.
Screening COc1ccc(S(=O)(=O)N[C@H]2C[C@@H](c3nc(-c4ccc(C)cc4)no3)N(C)C2)cc1 returned HEK293 tox 79.4µM*, Luciferase inh 25.1µM*, NPR1 antag inconclusive, GPT2 inh inconclusive and NIH3T3 tox inconclusive.
For Cc1cc(C)c(CNC(=O)c2cc(-c3ccccc3O)cc3c2OCCN3C)c(=O)[nH]1 the results were HEK293 tox inconclusive, Luciferase inh inactive, NPR1 antag -12.4%[70.6 µM], GPT2 inh inactive and NIH3T3 tox inconclusive.
`Cc1noc([C@H]2CCN(Cc3cc(F)cc(F)c3)C[C@H]2NC(=O)C2CC2)n1` gave HEK293 tox 28.2µM*, Luciferase inh inactive, NPR1 antag 1.4%, GPT2 inh -20.7% and NIH3T3 tox inconclusive.
